# Laboratory results published in PubChem BioAssay (NCATS).
# Several values for one entry are separate records, joined by “and”; a condition that tells them apart may be missing. Identical values can stand only once. Results filed as inconclusive are left out. For part of these data: Entries with a potency or affinity are not part of this list. Activity calls are given as the source filed them. Unless noted, the rule behind the calls is not given here.
# Columns and labels:
# [1] = qHTS Assay for Identifying Gametocytocidal Compounds (AID 743244; active = well fitted curve in the direction sought with a large enough effect; an effect the other way counts as inactive or inconclusive; note: potency is the fitted concentration of half-maximal effect;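 for max response: % is set by controls: 0 for no effect and ±100 for the full control effect; actives lower the fluorescent signal which means gametocytes are killed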); conditions: P. falciparum 3D7 stage III-V gametocytes, alamarBlue, 72 h; max response: stronger effect = lower value
# Method in brief: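 Late gametocytes (III–V), P. falciparum 3D7; 72 h drug, then 24 h alamarBlue; resazurin reduction read by fluorescence.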
# [2] = qHTS profiling for inhibitors of Plasmodium falciparum (3D7) proliferation (AID 743322);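 note: infected erythrocytes exposed to compound for 72 h before lysis; 100% = DMSO vehicle wells and 0% = 0.29 µM artemisinin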; conditions: P. falciparum 3D7 proliferation; at 28.7 µM (top of the series)
# Method in brief: (§1)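 Erythrocytes infected with P. falciparum (0.3% parasitemia, 2.5% hematocrit) incubated with compounds 72 h at 37 C, 5% CO2. Lysis with saponin/Triton buffer containing SYBR Green I, overnight at room temperature in the dark; DNA fluorescence (485/535 nm) normalised to 0.29 uM artemisinin and DMSO.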
# [3] = qHTS profiling for inhibitors of Plasmodium falciparum (DD2) proliferation (AID 743323); conditions: lower = more inhibition; at 28.7 µM (top of the series)
# Method in brief: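 1536-well qHTS; infected RBCs 0.3% parasitemia/2.5% Hct final; cpd 72 h 37 C 5% CO2; lysis buffer + SYBR Green I, o/n RT dark; FI 485/535; norm. to 0.29 uM artemisinin and DMSO, plate-stack corrected.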
# [4] = qHTS profiling for inhibitors of Plasmodium falciparum (HB3) proliferation (AID 743324; active = well fitted curve in the direction sought with a large enough effect; an effect the other way counts as inactive or inconclusive;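 note: 100% = DMSO vehicle wells and 0% = artemisinin-treated control wells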); conditions: Plasmodium falciparum HB3 blood-stage proliferation; at 28.7 µM (top of the series)
# Method in brief: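 P. falciparum HB3 grown in erythrocytes (0.3% parasitemia, 2.5% hematocrit final) with compound for 72 h at 37 C, 5% CO2. Parasite DNA detected by SYBR Green after saponin/triton lysis overnight; normalized to 0.29 uM artemisinin and DMSO.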
# [5] = qHTS profiling of the MIPE4 collection as inhibitors of Plasmodium falciparum (3D7) proliferation (AID 743344);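 note: scaled between DMSO vehicle wells and 0.29 µM artemisinin as full inhibition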; conditions: P. falciparum 3D7 in erythrocytes, SYBR Green DNA fluorescence, 72 h; at 28.5 µM (top of the series) unless noted
# Method in brief: as §1
# [6] = qHTS profiling of the MIPE4 collection as inhibitors of Plasmodium falciparum (DD2) proliferation (AID 743345); conditions: P. falciparum Dd2 in erythrocytes, SYBR Green DNA, 72 h; at 28.5 µM (top of the series) unless noted
# Method in brief: as §1
# [7] = qHTS profiling of the MIPE4 collection as inhibitors of Plasmodium falciparum (DD2) proliferation (Rep 2) (AID 743346); conditions: P. falciparum Dd2 in erythrocytes, SYBR Green DNA, 72 h; at 28.5 µM (top of the series) unless noted
# Method in brief: as §1
# [8] = qHTS profiling of the MIPE4 collection as inhibitors of Plasmodium falciparum (HB3) proliferation (AID 743347);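 note: plate controls were DMSO vehicle wells for no effect and artemisinin wells for full effect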; conditions: P. falciparum HB3 in erythrocytes, SYBR Green DNA, 72 h; at 28.5 µM (top of the series) unless noted
# Method in brief: as §1
# [9] = qHTS assay for cell viability of HEK293 cells (AID 743288; active = well fitted curve in the direction sought with a large enough effect; an effect the other way counts as inactive or inconclusive; note: % is set by controls: 0 for no effect and ±100 for the full control effect; nearly all actives have a fitted effect of over 50% in size); conditions: ATP luminescence (CellTiter-Glo), 18 h; max response: stronger effect = lower value
# Method in brief: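 HEK293 parental, 2,000 cells/well; ≥5 h pre-incubation 37 C; pintool compound addition; 18 h, 37 C; CellTiter-Glo 30 min RT; luminescence read.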
# [10] = qHTS assay for cell viability of the p53RE-bla HCT-116 cell line (AID 743292; active = well fitted curve in the direction sought with a large enough effect; an effect the other way counts as inactive or inconclusive; note: % is set by controls: 0 for no effect and ±100 for the full control effect; nearly all actives have a fitted effect of over 55% in size); conditions: p53RE-bla HCT-116 viability, ATP luminescence, 16 h; series mostly up to 95 µM
# Method in brief: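 In this qHTS counter-screen, metabolically competent p53RE-bla HCT-116 cells were counted via their ATP content. Compounds were applied for 16 h at 37 C and luciferase-coupled luminescence was measured.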
# [11] = Ebola virus entry assay, green fluorescence channel
# [12] = Ebola virus entry assay, blue channel fluorescence
# [13] = Ebola virus entry assay, ratio channel
# Throughout, for efficacy: 0% is about no effect.
smiles,measurement,setting,value
C[C@@H]1[C@@H](CC(C[C@H]2O[C@@H]3O[C@]4(C)CC[C@@H]5[C@H](C)CC[C@@H]([C@H]2C)[C@@]35OO4)C[S+](=O)([O-])c2ccc(COC(=O)N(C)C)cc2)O[C@@H]2O[C@]3(C)CC[C@H]4[C@H](C)CC[C@@H]1[C@@]24OO3 (stereo partly drawn),Potency,[1],0.0023 µM (active)
same,remaining parasite growth % (stronger effect = lower value),[2],-0.6%
same,"activity, percent of control",[3],-0.0428%
same,"remaining proliferation (% of control), lower = more inhibition",[4],0.323%
same,"parasite growth, % of DMSO control",[5],25.5%
same,"parasite growth remaining, % of DMSO control (lower = more inhibition)",[6],6.65%
same,"parasite growth, % of control (lower = inhibition)",[7],23.2%
same,"growth, % of control",[8],20.9%
Oc1ccc(Cl)cc1Cc1ccccc1,max response,[1],-3.88% (inactive) and -14.6% (inactive)
same,max response,[9],-10.2% (inactive) and -5.38% (inactive)
same,Potency,[10],inactive
same,efficacy,[11],-105% (inactive)
same,AC50,[12],20 µM (active)
same,AC50,[13],10 µM (active) and 14.1 µM (active)
Clc1ccc(COC(Cn2ccnc2)c2ccc(Cl)cc2Cl)cc1 (stereo not drawn),Potency,[1],10 µM (active)
same,max response,[9],-21% (inactive)
same,efficacy,[11],-214% (inactive)
same,AC50,[12],10 µM (active)
same,AC50,[13],3.55 µM (active)
CNC(=O)N1N=C(c2ccc(N)cc2)c2cc3c(cc2CC1C)OCO3 (stereo not drawn),max response,[1],-1.27% (inactive)
same,remaining parasite growth % (stronger effect = lower value),[2],46.2%
same,"activity, percent of control",[3],92.1%
same,"remaining proliferation (% of control), lower = more inhibition",[4],83.9%
same,"parasite growth, % of DMSO control",[5],269%
same,"parasite growth remaining, % of DMSO control (lower = more inhibition)",[6],107%
same,"growth, % of control",[8],248%
CS(=O)c1ccc(-c2nc(-c3ccc(F)cc3)c(-c3ccncc3)[nH]2)cc1 (stereo not drawn),remaining parasite growth % (stronger effect = lower value),[2],64.7%
same,"activity, percent of control",[3],56.4%
same,"parasite growth, % of control (lower = inhibition)",[7],30.3% [at 57.5 µM]
Cc1ccc2c(c1)C1CN(C)CCC1N2 (stereo not drawn),max response,[1],-7.38% (inactive)
same,efficacy,[11],62.7% (inactive)
same,AC50,[12],17.8 µM (active)
same,AC50,[13],10 µM (active)
